# Hits are enriched below; roughly 1.6% of the tested compounds scored in any of these assays.
# KCNQ2 inh – rat KCNQ2 potassium channel inhibitors, primary screen, cell-based, CHO-K1, FluxOR thallium flux, B-score. AID 2156, 2009. 20 min; active compounds read low. 1.1% of 310,000 active. B-score at 10 µM;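 active = fluorescence ratio B-score at most minus 3 library SDs, with starting brightness B-score within 2 library SDs, cut at about -5.5 in these data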
# KCNQ2 enhance – potentiators of rat KCNQ2 potassium channel; 0.54% of 310,000 active; AID 2239, 2010; B-score at 10 µM; CHO-K1 KCNQ2, FluxOR thallium flux fluorescence; active compounds read high;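 active = fluorescence ratio B-score at least 3 SD of library B-scores, with initial fluorescence B-score within 3 of them, cut at about 5.3 in these data; same plate scores as AID 2156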;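 note: B-score of peak minus minimum over baseline fluorescence ratio after K+ and Tl+ stimulus; positive B-score means potentiation of KCNQ2 with more thallium influx and brighter signal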
# KCNQ2 inh conf – rat KCNQ2 potassium channel inhibitors, confirmation, cell-based, thallium flux. KCNQ2-expressing cells, inhibition; active compounds read low. 57% of 1,000 active. AID 493025, 2011. activity change, negative = inhibition, % at 10 µM. shares compounds with KCNQ2 inh;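 note: 0% = vehicle wells and values are ratio percent relative to vehicle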
# KCNQ1 spec – human KCNQ1 channel inhibition, counter-screen for KCNQ2 inhibitor project, cell-based, FluxOR thallium flux; shares compounds with KCNQ2 inh; 15% of 1,000 active; activity change, negative = inhibition, % at 10 µM; KCNQ1-expressing cells, FluxOR thallium flux fluorescence; active compounds read low;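 active = activity change at least 3 SD of negative controls below their mean in both duplicate wells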;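 note: CHO cells stably transfected with KCNQ1 and depolarized by potassium stimulus; peak minus minimum fluorescence over baseline after thallium addition; 0% = vehicle negative control and -100% = blank without thallium stimulus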
# CHO parental ctr – thallium flux change in parental CHO cells, counter-screen for KCNQ2 inhibitor project | shares compounds with KCNQ2 inh | active compounds read low | activity change, % at 10 µM | 14% of 1,000 active | AID 493029, 2011;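 note: 0% = vehicle negative controls with stimulus buffer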
# KCNQ2 patch conf – rat KCNQ2 channel inhibitors, confirmation, cell-based, automated patch clamp, single concentration | shares compounds with KCNQ2 inh | KCNQ2-expressing cells, automated patch clamp current | calls only at 10 µM | 49% of 550 active
# * hit, by the source's call; i = inactive; · = no result shown; + = active, no number. Unless noted, the rule behind the calls is not given here.
SMILES,KCNQ2 inh,KCNQ2 enhance,KCNQ2 inh conf,KCNQ1 spec,CHO parental ctr,others
CC1CCCC(C)N1C(=O)COC(=O)Cc1ccc(Cl)cc1 (configuration not stated),i,·,·,·,·,
Cc1cc(OCC(=O)Nc2nccs2)c2c(C)cc(=O)oc2c1,i,·,·,·,·,
CCN(CC)C(=O)CSc1nc2ccccc2c(=O)n1CC,i,0.8,·,·,·,
O=C(COC(=O)c1cc(-c2ccco2)nc2ccccc12)NCc1ccccc1,-6.91*,-6.91,i,i,i,
O=C(Cc1sc(Nc2ccccc2)nc1-c1ccccc1)NCc1ccccc1,-7.13*,-7.13,i,i,i,
COc1ccc(C)cc1NC(=O)C(Sc1nnc(-c2ccncc2)n1-c1ccc(Cl)cc1)c1ccccc1 (configuration not stated),-7.93*,-7.93,·,·,·,
Cc1ccc(S(=O)(=O)N(Cc2cc3ccccc3[nH]c2=O)c2cccc(C)c2)cc1,i,0.24,·,·,·,
CCOC(=O)CNc1c(-c2ccc(OC)cc2)nc2ccc(Cl)cn12,-8.94*,-8.94,-28.0%*,i,i,KCNQ2 patch conf=+
O=C(NCCCN1CCCC1=O)C1CCN(S(=O)(=O)c2c(Cl)cccc2Cl)CC1,i,0.26,·,·,·,
CN1CCN(c2ccc(-c3ccnn3C(=O)Nc3cccc(C(F)(F)F)c3)cc2)CC1,i,·,·,·,·,
Clc1ccc(CSc2cc3c(nn2)-c2ccccc2CC3)cc1Cl,-8.33*,-8.33,-27.0%*,i,i,KCNQ2 patch conf=i
CC1(c2ccc(Cl)cc2Cl)NC(=O)N(CC(=O)Nc2ccc3[nH]c(=O)[nH]c3c2)C1=O (configuration not stated),i,·,·,·,·,
O=C(NC(=S)NC1CCCC1)c1ccccc1Br,i,1.9,·,·,·,
CCN1C(C(=O)c2ccccc2)=C(Nc2ccccc2C)c2ccccc2S1(=O)=O,-6.93*,-6.93,-33.5%*,-27.0%*,i,KCNQ2 patch conf=i
Cc1ccc(C(C)C)c(OCCN)c1,i,0.89,·,·,·,
Cc1ccc(S(=O)(=O)Nc2ccc(N=Nc3ccc(O)cc3)cc2)cc1,-8.69*,-8.69,i,i,i,
O=C(Nc1ccccc1Cl)OC1CCCCC1,i,1.17,·,·,·,
CCn1ccnc1CN(C)Cc1nc(Cc2cccc(C(F)(F)F)c2)no1,i,0.55,·,·,·,
O=C(Nc1ccc(Cl)c(Cl)c1)OCCNC(=O)c1ccncc1,i,·,·,·,·,
CCOC(=O)CSc1nnc(CNc2ccccc2Cl)n1-c1ccccc1,-6.69*,-6.69,-25.0%*,i,i,KCNQ2 patch conf=+
NC(=O)C1CCN(C(=O)C2CC(=O)N(c3ccc(F)cc3)C2)CC1 (configuration not stated),i,1.34,·,·,·,
CCOC(=O)CN(c1ccccc1C)S(=O)(=O)c1ccc(Cl)cc1,i,·,·,·,·,
CS(=O)(=O)N(Cc1ccc(Cl)cc1)c1ccc(C(=O)N/N=C/c2cc3ccccc3nc2Cl)cc1,i,·,·,·,·,
CCOC(=O)c1c(NC(=O)COC(=O)Cn2cnc3c2c(=O)n(C)c(=O)n3C)sc(C)c1CC,i,·,·,·,·,
COc1ccc(C2=CSC3=C(C(=O)c4cccc(S(=O)(=O)N(C)C)c4)CCN23)cc1,i,0.43,·,·,·,
SMILES,KCNQ2 inh,KCNQ2 enhance,KCNQ2 inh conf,KCNQ1 spec,CHO parental ctr,others
CCN(CC)C(=O)Oc1ccc2ccccc2c1Br,i,·,·,·,·,
CCCCn1c(N)c(N(CCOC)C(=O)COC(=O)COc2cccc(C(C)=O)c2)c(=O)[nH]c1=O,i,·,·,·,·,
CC(C)(C)OC(=O)N1CCC[C@H]1c1nnc(SCc2ccccc2)o1,i,·,·,·,·,
COC(=O)c1scc(C)c1NS(=O)(=O)c1ccc(NC(C)=O)cc1,i,1.6,·,·,·,
Cc1cc(C)nc(NCC(O)COc2ccccc2C)n1 (configuration not stated),-5.86*,-5.86,·,·,·,
CCCCn1c(N)c(N(CCOC)C(=O)c2ccc(Cl)c(S(=O)(=O)N3CCCCC3)c2)c(=O)[nH]c1=O,i,·,·,·,·,
Cc1cc(C)c2nc(-c3cccc(Cl)c3)c(C)c(C(=O)N3CCOCC3)c2c1,-8.75*,-8.75,-28.0%*,i,i,KCNQ2 patch conf=+
CC1(C(=O)O)CCC(C(=O)N2CCCCC2)C1(C)C (configuration not stated),i,1.56,·,·,·,
CC(C)c1ccc2c(c1)C(N1CCNCC1)Cc1ccc(F)cc1S2 (configuration not stated),-9.69*,-9.69,-38.5%*,-36.5%*,-31.0%*,KCNQ2 patch conf=i
CCOc1ccc2c(c1)-c1c(ssc1=S)C(C)(C)N2C(=O)c1ccco1,-8.84*,-8.84,i,i,i,
Cc1cc(C)nc(NCC(O)CNc2ccccc2C)n1 (configuration not stated),i,0.82,·,·,·,
O=C(CSc1nc2ccccc2[nH]1)N1CCCCC1,i,0.33,·,·,·,
O=C(CCN1CCOCC1)c1ccccc1,-9.89*,-9.89,i,i,i,
COc1ccccc1-c1cc(C(F)(F)F)n2ncc(C(=O)N3CCc4ccccc4C3)c2n1,-7.58*,-7.58,i,i,i,
Cc1ccc2cc(C#N)c(N3CCCN(C(=S)NCCCN(C)C)CC3)nc2c1,i,·,·,·,·,
Cc1cc(C)c(S(=O)(=O)c2cccc(Cl)c2)c(Cl)n1,i,·,·,·,·,
CN1CCN(C2Cc3ccccc3Sc3cc(C(F)(F)F)ccc32)CC1 (configuration not stated),-7.38*,-7.38,-39.0%*,-38.0%*,-30.0%*,KCNQ2 patch conf=i
CCC(Oc1ccccc1)C(=O)Nc1cc(C(F)(F)F)ccc1N1CCOCC1 (configuration not stated),-7.04*,-7.04,i,i,i,
O=C(c1ccc([N+](=O)[O-])cc1)N(Cc1cccs1)C1CCS(=O)(=O)C1 (configuration not stated),i,0.35,·,·,·,
O=C(O)c1cccc(S(=O)(=O)Nc2ccccc2C(=O)NCCc2ccccc2)c1,i,0.51,·,·,·,
COc1cc(Br)c(/C=C/c2ccc3cccc(O)c3n2)cc1OC,i,0.09,·,·,·,
O=[N+]([O-])c1cccc(OCCN2CCC(Cc3ccccc3)CC2)c1,-8.16*,-8.16,i,i,i,
COc1ccc2nc(NC(=O)CSC(C)C(=O)Nc3cc(C)on3)sc2c1 (configuration not stated),i,0.57,·,·,·,
CCCS(=O)(=O)N1CCCC(c2nc(-c3cccc(OC)c3)no2)C1 (configuration not stated),i,·,·,·,·,

# High-throughput results from PubChem BioAssay.
